Compounds without any hit were thinned out: in the full panel of roughly 83,000, 20% have a hit.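 Single-concentration screen, 48 h exposure, 96-well plates. Endpoint: percent growth. Below 10 = active.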 Unmarked numbers belong to inactive results. The source made the active and inactive calls.
How the values were obtained:
Experiment in all cases: NCI-60 one-dose screen, 48 h (100 = growth as untreated, 0 = no growth, -100 = all killed)
Conditions in all cases: 10 µM unless noted
SR leukemia = tested on: SR leukemia
RPMI-8226 leukemia = tested on: RPMI-8226 leukemia
OVCAR-8 ovarian = tested on: OVCAR-8 ovarian
OVCAR-5 ovarian = tested on: OVCAR-5 ovarian
OVCAR-4 ovarian = tested on: OVCAR-4 ovarian
SK-OV-3 ovarian = tested on: SK-OV-3 ovarian
OVCAR-3 ovarian = tested on: OVCAR-3 ovarian
HS 578T breast = tested on: HS 578T breast
NCI/ADR-RES ovarian = tested on: NCI/ADR-RES ovarian
IGROV1 ovarian = tested on: IGROV1 ovarian

SMILES | growth (SR leukemia) | growth (RPMI-8226 leukemia) | growth (OVCAR-8 ovarian) | growth (OVCAR-5 ovarian) | growth (OVCAR-4 ovarian) | growth (SK-OV-3 ovarian) | growth (OVCAR-3 ovarian) | growth (HS 578T breast) | growth (NCI/ADR-RES ovarian) | growth (IGROV1 ovarian)
COC(=O)N/N=C/c1coc2ccc(Cl)cc2c1=O | 53.8% | 60.3% | 110% | 95.3% | 97% | 92.3% | 63.4% | 92.8% | 99% | –
CC(=O)OC1Oc2cc(C)c(C)cc2-c2oc(=O)c(-c3ccccc3)cc21 (configuration not stated) | -42.2% (active) | -18.1% (active) | 24.4% | 67.9% | 42% | 11.6% | -39.9% (active) | -19.5% (active) | 25.3% | –
O=C1C(=O)c2c(nc3ccc(Cl)cn23)-c2ccccc21 | -86.5% (active) | -53.7% (active) | -100% (active) | -100% (active) | -100% (active) | -100% (active) | -96% (active) | -33.8% (active) | -41.1% (active) | –
CCCn1c(N)c(C(=O)CNc2ccc(I)cc2)c(=O)[nH]c1=O | 139% | 29.1% | 49.5% | 137% | 74.4% | 56% | 64.9% | 44.3% | 77.1% | –
COc1ccccc1-n1c(-c2ccc(O)cc2C)cn2c3c(=O)[nH]c(=O)n(C)c3nc12 | 90.8% | 93% | 86.3% | 86.9% | 84.4% | 65.8% | – | 50.2% | 108% | 21.9%
COc1cc2c(cc1OC)C(CC1(O)CCCCC1)N(S(=O)(=O)c1ccc(C)cc1)CC2 (configuration not stated) | -10.4% [100 µM] (active) | 16.7% [100 µM] | 26.8% [100 µM] | 76.2% [100 µM] | 25.4% [100 µM] | 80% [100 µM] | -15.5% [100 µM] (active) | 57.3% [100 µM] | 34.5% [100 µM] | –
CC(=O)Nc1ccc(C(=O)COc2ccc(/C=C3\CCc4ccccc4C3=O)cc2)cc1 | 84.4% | 83.3% | 98.8% | 101% | 104% | 117% | 111% | 99% | 96.2% | –
Cc1ccc(NC(=O)c2sc3nc4c(cc3c2N)C(=O)CCC4)cc1 | 63.1% | 93.4% | 98.3% | 78.6% | 106% | 37.5% | 133% | 107% | 98.2% | –
COc1ccc(CNC(=O)c2c(C)n([O-])c3ccc(OC)cc3[n+]2=O)cc1 | 90.4% | 94% | 87% | 103% | 105% | 126% | 187% | 108% | 21.3% | –
c1ccc(N2c3nc4ccccc4cc3Sc3cc4ccccc4nc32)nc1 | 77.7% | 80.9% | 88.8% | 81.9% | 102% | 104% | 96.7% | 83.2% | 82.7% | –
Cc1ccc(-c2cc(-c3ccccc3)n(-c3ccccc3)n2)cc1 | 72.3% | 83.8% | 105% | 95.8% | 85.3% | 105% | 103% | – | 101% | –
COc1ccc2nc(-c3ccc(Cl)cc3)cc(-c3nnc(SCC(=O)Nc4ccc(C(C)=O)cc4)n3-c3ccccc3)c2c1 | 83.7% | 104% | 102% | 96.4% | 93.7% | 93.9% | 96.8% | 99.5% | 95.2% | –
Cc1ccc(-c2csc(N)n2)cc1 | 86.3% | 89.2% | 101% | 94% | 94% | 108% | 114% | 115% | 104% | –
C=C(CN1CCc2c([nH]c3ccccc23)C1)c1ccc(C(=O)Nc2ccon2)cc1 | 80.9% | 78.4% | 78.2% | 90.2% | 85.5% | 61.8% | 92.6% | 94.4% | 99.9% | –
CCC(C)C1NC(=O)C(CCNCS(=O)(=O)O)NC(=O)C(NC(=O)C(CCNCS(=O)(=O)O)NC(=O)C(NC(=O)C(CCNCS(=O)(=O)O)NC(=O)CCCCC(C)C)C(C)O)CCNC(=O)C(C(C)O)NC(=O)C(CCNCS(=O)(=O)O)NC(=O)C(CCNCS(=O)(=O)O)NC(=O)C(C(C)CC)NC1=O (configuration not stated) | 16.4% | 22.6% | 78.7% | 73.1% | 58.1% | 40.3% | – | – | 107% | –
Cc1ccc2c(c1)C(=O)/C(=C\Nc1ccc(C(N)=O)cc1)C(O)O2 (configuration not stated) | 97.1% | 46.5% | 97.1% | 110% | 101% | 107% | 84.6% | 97.4% | 110% | –
C[N+]1(C)C2CC[C@@H]1CC(OC(=O)C(O)c1ccccc1)C2 (some centres not stated) | 115% | 93.9% | 108% | 106% | 110% | 117% | 121% | 119% | 103% | –
CC(C)N(Cc1ccccc1)c1c(S)ssc1=S | 2.98% (active) | -65.4% (active) | 14.7% | 14.1% | -2.68% (active) | 11.7% | 28.1% | 6.03% (active) | 15.9% | –
COc1ccc(C(=O)COc2ccc(/C=C3\Oc4ccc5ccccc5c4C3=O)cc2)cc1 | 40.2% | 66.8% | 90.6% | 106% | 88.9% | 97.8% | 115% | 96.3% | 97.4% | –
Cc1n(Cc2ccc3ccccc3c2)c2ccccc2[n+]1Cc1ccc2ccccc2c1 | -35.5% (active) | -57.7% (active) | -31.1% (active) | -46.4% (active) | -7.76% (active) | -18.4% (active) | -78.1% (active) | -0.489% (active) | 82.4% | –
CCOC1Oc2ccccc2C(=O)/C1=N/c1nccs1 (configuration not stated) | 57.1% | 36.3% | 114% | 99.1% | 94.5% | 97.7% | 64.7% | 90.3% | 87.9% | –
Cc1ccc(S(=O)(=O)NCCN2c3nc4ccccc4cc3Sc3cc4ccccc4nc32)cc1 | 73.7% | 78.7% | 34.1% | 85.6% | 22.9% | 53.3% | 83.7% | 33.4% | 63.1% | –
O=C(COc1cccc(/C=C2\Oc3ccc4ccccc4c3C2=O)c1)c1ccc(Cl)cc1 | 51.6% | 67.9% | 80% | 108% | 85.3% | 95.6% | 93.8% | 92.8% | 100% | –
COc1cc(/C=C/c2cc(/C=C/c3ccc(O)c(OC)c3)n(C(=O)c3ccc(Cl)cc3)n2)ccc1O | 3.07% (active) | -16.1% (active) | 29.1% | 79.9% | 36.5% | – | 7.65% (active) | 10.1% | 21.9% | 34%
COc1ccc(C(=O)COc2cccc(/C=C3\CSc4ccc(Cl)cc4C3=O)c2)cc1 | 20% | -13.7% (active) | 78.4% | 93.5% | 64.6% | 94.6% | 88% | 91% | 84.3% | –
O=C1c2cccc(NCCN=Cc3ccccc3O)c2C(=O)c2c(NCCN=Cc3ccccc3O)cccc21 | -20.9% (active) | -9.08% (active) | 17% | 15.9% | 2.43% (active) | 29% | 11.1% | 4.31% (active) | 93.9% | –
O=c1[nH]c(N2CCC(Cc3ccccc3)CC2)nc2sc3c(c12)CCCC3 | 109% | 107% | 96.3% | 107% | 110% | 101% | 106% | – | 96.6% | –
O=c1[nH]c(SCc2ccccc2)nc2nc(Nc3ccc(NC(=S)Nc4ccccc4)cc3)nc(-c3ccc(O)cc3O)c12 | 54.8% | 96.5% | 108% | 87.5% | 100% | 91.4% | 81.1% | 107% | 99.3% | –
COc1cc(/C=C2\SC(N3CCCCC3)=NC2=O)ccc1OCCCCCCOc1ccc(/C=C2\SC(N3CCCCC3)=NC2=O)cc1OC | 0.724% (active) | -5.76% (active) | 8.07% (active) | 40.6% | 21% | 41.9% | -82.9% (active) | 7.66% (active) | 0.636% (active) | –

Source: PubChem BioAssay (NCI)
